# Laboratory results reported in ChEMBL document CHEMBL3988442, “University of Dundee, Small-Polar-MMV Screening Library” (2021).
# Screen size: about 69,000 compounds; about 1,000 (1.4%) showed an effect of 50% or more. The sample as a whole holds a higher share of strong results than the screen did.
# System: Leishmania donovani
# Assay: Leishmania intramacrophage assay
# Assay type: functional, organism-based
# Parameters: scale not given: in the data most compounds retested in dose-response had high values
structure (smiles),measurement,setting,value
COc1cc(N2CC[C@H](O)[C@@H]2Cc2cnn(C)c2)ncn1,Percent Effect,"30 µM, 30.03 µM",12.89%
COc1ccccc1C(=O)N1C[C@@H]2CCCCN(CC(N)=O)[C@@H]2C1,Percent Effect,"30.3 µM, […]",-33.88%
O=C(Nc1ccccn1)N(CCO)Cc1ccccc1Br,Percent Effect,30 µM,5.548%
CN1CCN(Cc2ccc(-c3ccc(C(N)=O)cc3)nc2)CC1,Percent Effect,"30.3 µM, […]",77.28%
CN1CCN(Cc2ccc(-c3ccc4[nH]ccc4c3)nc2)CC1,Percent Effect,"30.3 µM, […]",-38.55%
CN1CCN(Cc2ccc(-c3ccc(-c4ccn[nH]4)cc3)nc2)CC1,Percent Effect,"30.3 µM, […]",8.288%
CS(=O)(=O)N1CC[C@H]2OCC[C@@]2(C(=O)NCc2ccccn2)C1.O=C(O)C(F)(F)F,Percent Effect,"30.3 µM, […]",38.61%
CC(C)N1CC2(CCC1=O)CCN(c1ccnc3ccccc13)CC2,Percent Effect,"30.3 µM, […]",16.36%
CC(C)N1CC2(CCCN(c3ccccn3)C2)CCC1=O (stereo not drawn),Percent Effect,"30.3 µM, […]",24.82%
CC(C)N1CC2(CCCN(c3ccnc4ccccc34)C2)CCC1=O (stereo not drawn),Percent Effect,"30.3 µM, […]",61.79%
CN1CCN(C(=O)c2cccc(S(=O)(=O)NCC3(C)COC3)c2)CC1,Percent Effect,"30.3 µM, […]",33.44%
COc1cc(NCc2c(C)noc2C)c(OC)cc1Cl,Percent Effect,"30.3 µM, […]",13.7%
COc1cc(Cl)c(NCc2c(C)noc2C)cc1OC,Percent Effect,"30.3 µM, […]",14.57%
COC(=O)COc1cc(NCc2c(C)noc2C)c(Cl)cc1C,Percent Effect,"30.3 µM, […]",56.06%
CN1C(=O)COc2cc(NC(=O)CCc3nc4cccnc4[nH]3)ccc21,Percent Effect,"30.3 µM, […]",33.08%
CN1C(=O)COc2ccc(NC(=O)CCc3nc4cccnc4[nH]3)cc21,Percent Effect,"30.3 µM, […]",53.55%
O=C(CCc1nc2cccnc2[nH]1)Nc1ccc2c(c1)NC(=O)CO2,Percent Effect,"30.3 µM, […]",20.44%
O=C(N[C@@H]1CCN(C(=O)c2cc[nH]c2)C[C@H]1O)c1ccccn1,Percent Effect,"30.3 µM, […]",4.682%
CN1CCC(CNC(=O)c2cccc(CN3CCCCCC3)c2)C1 (stereo not drawn),Percent Effect,"30.3 µM, […]",-20.09%
CCC[C@H]1CN(S(C)(=O)=O)C[C@@H]1NC(=O)CCOCC,Percent Effect,"30.3 µM, […]",-29.93%
Cc1ccc(NC(=O)c2n[nH]c(-n3cnnc3)n2)cc1,Percent Effect,"30.3 µM, […]",53.89%
O=C(Nc1ccccc1)c1n[nH]c(-n2cnnc2)n1,Percent Effect,"30.3 µM, […]",15.16%
CCc1ccc(NC(=O)c2n[nH]c(-n3cnnc3)n2)cc1,Percent Effect,"30.3 µM, […]",-23.27%
O=C(NCC(O)(c1ccco1)C1CC1)c1ccccc1F (stereo not drawn),Percent Effect,"30.3 µM, […]",-8.312%
CCCS(=O)(=O)CCN1CCOC(c2ccsc2)C1 (stereo not drawn),Percent Effect,"30.3 µM, […]",22.47%
CNS(=O)(=O)CC(=O)N1CCC(c2ccc(F)c(F)c2)CC1,Percent Effect,"30.3 µM, […]",9.155%
CC(C)c1nnc2n1CCN(C(=O)c1ccc3c(c1)NC(=O)CO3)C2,Percent Effect,"30.3 µM, […]",10.03%
O=C(C1CCC1)N1C[C@@H]2CCN(c3cccnc3)C[C@@H]2C1.O=C(O)C(F)(F)F,Percent Effect,"30.3 µM, […]",7.145%
O=C(O)C(F)(F)F.O=C(c1ccc(F)cc1)N1C[C@@H]2CCN(c3cccnc3)C[C@@H]2C1,Percent Effect,"30.3 µM, […]",-2.032%
Fc1cccc(N2C[C@H]3CCN(c4cccnc4)C[C@H]3C2)c1.O=C(O)C(F)(F)F,Percent Effect,"30 µM, 30.03 µM",57.72%
CCn1cnnc1C1CCN(C(=O)c2cccc3c2ccn3C)CC1,Percent Effect,"30 µM, 30.03 µM",34.62%
CNC(=O)Cc1ccc(NC(=O)NC2(c3cccc(F)c3)CC2)cc1,Percent Effect,"30.3 µM, […]",15.99%
Clc1cccc(-c2cccc(N3CCC(NC4CCOCC4)CC3)c2)c1,Percent Effect,"30.3 µM, […]",97.72%
O=C(Cc1cccc(O)c1)NC1CCN(c2cccc(Cl)c2)C1 (stereo not drawn),Percent Effect,"30.3 µM, […]",5.178%
Cc1nnc(-c2cccc(N3CCC(NC4CCSC4)CC3)c2)s1 (stereo not drawn),Percent Effect,"30.3 µM, […]",17.73%
CCc1cccc(N2CCC(NC(=O)C3CCOCC3)CC2)c1,Percent Effect,30 µM,8.469%
Cc1nc(-c2cccc(N3CCC(NC4CCOCC4)CC3)c2)cs1,Percent Effect,"30.3 µM, […]",22.64%
Cc1ccc(-c2cccc(N3CCC(NC4CCOCC4)CC3)c2)cc1,Percent Effect,"30.3 µM, […]",88.48%
CN(C(=O)Cn1nc(-c2cccs2)ccc1=O)C1CCS(=O)(=O)C1 (stereo not drawn),Percent Effect,"30 µM, 30.03 µM",-0.2404%
CCn1nc(C)c2nnn(CC(=O)Nc3ccc(C)c(C)c3)c(=O)c21,Percent Effect,"30.3 µM, […]",-87.23%
COCCN1CCOCC12CCN(c1ccc(C#N)cc1)CC2.O=C(O)C(F)(F)F,Percent Effect,"30.3 µM, […]",3.251%
O=C(N[C@@H]1CCCNC1)C1(Oc2ccc(Cl)cc2)CCNCC1,Percent Effect,"30.3 µM, […]",12.74%
CO[C@H]1COC[C@@H]1NC(=O)C1(Oc2ccc(Cl)cc2)CCNCC1,Percent Effect,"30.3 µM, […]",9.396%
O=C(N[C@@H]1C[C@H]2CC[C@@H]1C2)C1(Oc2ccc(Cl)cc2)CCNCC1,Percent Effect,"30.3 µM, […]",99.44%
CCOc1ccc(OCc2nc3c(c(=O)[nH]2)CCNC3)cc1,Percent Effect,"30.3 µM, […]",15.57%
COc1ccc(C(=O)NCCCNc2ccc(C(F)(F)F)cn2)cc1,Percent Effect,30 µM,37.73%
O=C(NCCCNc1ccc(C(F)(F)F)cn1)c1ccc(F)cc1Br,Percent Effect,30 µM,45.44%
COc1ccc(Br)c(C(=O)NCCNc2ccc(C(F)(F)F)cn2)c1,Percent Effect,"30 µM, 30.03 µM",56.64%
CCOC(=O)N1CCc2ccccc2C12CCNCC2.Cl,Percent Effect,"30.3 µM, […]",0.5062%
CNC(=O)COc1ccc(CNc2cncc(-n3cccn3)n2)cc1,Percent Effect,30 µM,19.22%
COCc1ccc(CNc2cncc(-n3cccn3)n2)cc1,Percent Effect,30 µM,27.73%
COC(=O)Nc1ccc(CNc2cncc(-n3cccn3)n2)cc1,Percent Effect,30 µM,52.92%
CN1CC[C@H]2CN(C(=O)c3ccc4sc5c(c4c3)CCNC5=O)C[C@H]21,Percent Effect,"30.3 µM, […]",4.332%
